Compound activity (PubChem)
In the library only some 8.3% were active in any assay of this set; here they are far more common.
Giardia FBPA inh-1 – blocks Giardia fructose-bisphosphate aldolase activity; Potency, µM (series often up to 59.6 µM), inactives show at the highest dose activity, negative = inhibition, usual class: inhibitors; purified Giardia FBPA; 290,000 compounds, 0.71% hits; A8B2U2; AID 2451; also: potency is read from the fitted curve at half-maximal effect; nearly all actives have a fitted effect of over 55% in size
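Giardia FBPA (40 nM reagent) was preincubated 10 min at RT with compound (up to 57.5 uM final), then substrate plus GAPDH/TPI/NAD/arsenate coupling system with diaphorase/resazurin was added; resorufin fluorescence (525/598 nm) was read after 20 min.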
HCMV antiviral – inhibitors of human cytomegalovirus | HFF cells, HCMV-luciferase reporter, 72 h; hits give low values | activity change, negative = inhibition, % at 57.5 µM | 410,000 compounds, 4.5% hits | AID 1259415; in the data active = activity change below about -60%; inconclusive = no clear call, values can overlap the other calls; inactive = above about -39%
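After 16 h attachment at 37C, HFF cells received test compound and HCMV-luciferase (1 PFU/cell); reporter luminescence read 72 h later, data normalized against buffer-only and known inhibitor Salinomycin.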
Lassa entry inh – blocks Lassa virus binding to or entry into cells. Lassa virus pseudotype entry inhibition, cell reporter. 300,000 compounds, 1.2% hits. Potency, µM (titrated, usually from 37.9 µM), for inactives: at the top dose activity change, negative = inhibition, usual class: inhibitors; calls by dose curve; tested in HEK293 cells; also: potency is read from the fitted curve at half-maximal effect; nearly all actives have a fitted effect of over 50% in size
Marburg entry inh – blocks Marburg virus binding to or entry into cells; Potency, µM (highest dose often 37.8 µM), for the others: top-dose activity change, negative = inhibition, actives largely listed as inhibitors; Marburg virus pseudotyped entry inhibition, cell reporter; AID 540276; 300,000 compounds, 1.8% hits; calls by dose curve; tested in HEK293 cells; also: potency is read from the fitted curve at half-maximal effect
HCV inhibitor – blocks hepatitis C virus. 340,000 compounds, 3.4% hits. Potency, µM (titrated, usually from 41.8 µM), inactives show at the top dose activity change, negative = inhibition, usual class: inhibitors. Huh7.5.1 HCVcc-Cre infection, luciferase reporter, 44 h; also: potency is read from the fitted curve at half-maximal effect
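Cells (1,000/well) were plated 4 h before compound, then infected with HCVcc-Cre virus (~0.5 moi). After 44 h further culture, infection was read as luciferase luminescence following a 15 min substrate incubation at room temperature.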
FMDV antiviral – antivirals against foot and mouth disease virus. 410,000 compounds, 1.2% hits. Potency, µM (highest dose often 57.9 µM), without a hit: at the top dose activity change, negative = inhibition, most hits filed as inhibitors. AID 1159524. FMDV antiviral cell-based qHTS; calls by dose curve; tested in HEK293T cells; also: read-out not given here; potency is read from the fitted curve at half-maximal effect; nearly all actives have a fitted effect of over 45% in size
Giardia growth – Giardia lamblia growth inhibition; AID 2785; 1,500 compounds, 5% hits; shares compounds with Giardia FBPA inh-1; Giardia lamblia trophozoite growth inhibition; Potency, µM (doses to about 57.5 µM), without a hit: at the top dose activity change, negative = inhibition, most hits filed as inhibitors;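 also: potency is read from the fitted curve at half-maximal effect; trophozoites exposed to compound for 48 h at 37 °C; nearly all actives have a fitted effect of over 70% in size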
Mammalian tox – mammalian cytotoxicity of Giardia aldolase inhibitor hits; shares compounds with Giardia FBPA inh-1; mammalian cell viability counter-screen, qHTS; Potency, µM (titrated, usually from 57.5 µM), for the others: top-dose viability change, negative = toxicity, hits mostly inhibitors; 1,500 compounds, 4% hits; AID 2786;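 also: Chinese hamster ovary cells used as mammalian cytotoxicity surrogate; viability measured as cellular ATP by luminescence; potency is read from the fitted curve at half-maximal effect; compound exposure lasted 48 h before reading; nearly all actives have a fitted effect of over 60% in size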
Giardia FBPA inh-2 – confirmation of Giardia fructose-bisphosphate aldolase inhibitors; shares compounds with Giardia FBPA inh-1; purified Giardia aldolase enzyme activity, qHTS; Potency, µM (top dose mostly 57.5 µM), for inactives: top-dose activity change, negative = inhibition, usual class: inhibitors; 1,500 compounds, 5% hits; AID 2787; also: potency is read from the fitted curve at half-maximal effect; nearly all actives have a fitted effect of over 45% in size
Rabbit FBPA inh – rabbit FBP aldolase inhibition by Giardia aldolase hits. Rabbit muscle FBPA enzyme inhibition, selectivity counter-screen. shares compounds with Giardia FBPA inh-1. Potency, µM (series often up to 57.5 µM), for inactives: at the highest dose activity, negative = inhibition, actives largely listed as inhibitors. 1,500 compounds, 4% hits; also: potency is read from the fitted curve at half-maximal effect; nearly all actives have a fitted effect of over 60% in size
Target sequence (P00883 whole entry, looked up): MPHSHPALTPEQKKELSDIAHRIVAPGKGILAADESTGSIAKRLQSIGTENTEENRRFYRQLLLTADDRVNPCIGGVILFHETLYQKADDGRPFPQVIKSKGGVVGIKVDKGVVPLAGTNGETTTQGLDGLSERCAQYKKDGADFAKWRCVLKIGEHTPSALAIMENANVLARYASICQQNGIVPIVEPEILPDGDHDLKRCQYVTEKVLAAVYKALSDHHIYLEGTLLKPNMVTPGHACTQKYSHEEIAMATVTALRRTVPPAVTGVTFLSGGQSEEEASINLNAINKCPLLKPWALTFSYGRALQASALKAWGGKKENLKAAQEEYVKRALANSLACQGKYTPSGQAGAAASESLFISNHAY
GAPDH counter – GAPDH inhibition flagged for Giardia aldolase hits; Potency, µM (series often up to 57.5 µM), for the others: at the highest dose activity change, negative = inhibition, actives largely listed as inhibitors; GAPDH coupling enzyme counterscreen, biochemical, qHTS; shares compounds with Giardia FBPA inh-1; 1,500 compounds, 6% hits; also: potency is read from the fitted curve at half-maximal effect; nearly all actives have a fitted effect of over 55% in size
Numbers without * were called inactive; u = inconclusive; x = not tested or not shown; [ ] = dose if it differs, or a comment. Unless noted, calls follow the shape of the dose curve; as a rule, active = well fitted curve in the direction sought with a large enough effect; inconclusive = small, poorly fitted or top-dose-only effect, or another doubt; inactive = no such curve, though single readings can be large; an effect the other way counts as inactive or inconclusive. % is scaled to controls: 0 for no effect and ±100 for the full control effect.

SMILES	Giardia FBPA inh-1	HCMV antiviral	Lassa entry inh	Marburg entry inh	HCV inhibitor	FMDV antiviral	Giardia growth	Mammalian tox	Giardia FBPA inh-2	Rabbit FBPA inh	GAPDH counter
COC(=O)CN1C(=O)[C@@H]2[C@H](C1=O)[C@@H]1CC(C(=O)OC)=C[C@@H](C(=O)OC)C3C1=C(C(=O)[C@]3(C)NC(=O)c1ccccc1)[C@@H]2C (some centres undefined)	4.8%	x	x	x	x	x	x	x	x	x	x
CCOC(=O)c1cnc(-c2ccc(C(F)(F)F)cn2)[nH]c1=O	5µM*	-13.5	-23.7%	-11.9%	13.9%	3.4%	u	-6.6%	-6.2%	-9.2%	-10.3%
O=C(COC(=O)c1cc(-c2ccccc2)nc2ccccc12)c1ccc(Br)cc1	x	4.8	-25.6%[46.1 µM]	-15.8%[46.1 µM]	x	15.4%	x	x	x	x	x
COC(=O)[C@H]1O[C@@H](c2cc(OC)c(C)c(OC)c2OCc2ccccc2)[C@H](C)[C@H]2O[C@@]12C	-2.3%	x	u	-22.6%[14.2 µM]	x	x	x	x	x	x	x
COc1cc(CN2CCN(C(=O)CC(C)C)CC2)cc(OC)c1O	15.8µM*	2.0	-12.1%	24.4%	15.6%	x	u	-18.6%	3.98µM*	u	-6.6%
COc1ccc2c(c1)CCC[C@]1(C)O[C@@H]1C(=O)c1ccccc1O2	x	-19.5	x	x	x	x	x	x	x	x	x
COC(=O)c1cccnc1NC(=S)NNC(=O)c1ccncc1	7.06µM*	31.5	1.0%	-14.0%	-1.5%	-8.1%	65.2%	20.1%	-6.7%	7.9%	-20.5%
Cc1ccccc1CN1CCc2nnc(C(C)NC(=O)c3cc(F)ccc3F)n2CC1 (centres undefined)	x	x	x	x	x	-7.8%	x	x	x	x	x
CC(=O)c1sc(Nc2nc3ccc(F)cc3s2)nc1C	-0.6%	24.2	u	u	-17.4%	0.8%	x	x	x	x	x
CS(=O)(=O)c1ccc(-c2ccc3c(c2)CC(CNC(=O)C2(N4CCOCC4)CCCCC2)O3)cc1 (centres undefined)	x	x	x	x	x	-11.9%	x	x	x	x	x
CC1(C)CC(Cc2nc(=S)[nH][nH]2)C(=O)O1 (centres undefined)	6.29µM*	-3.0	x	x	2.2%	-7.3%	3.1%	-8.1%	4.7%	7.7%	8.2%
Brc1cccc(OCCCCn2cncn2)c1	28.2µM*	51.6	x	x	-4.1%	-7.8%	13.5%	14.7%	0.0%	0.0%	7.5%
COc1cc(=O)n2c(c1C(=O)NCc1ccco1)CCN(Cc1ccc(F)cc1Cl)CC2	x	x	x	x	x	-3.0%	x	x	x	x	x
CCN(CC)S(=O)(=O)c1cc(OC)ccc1N=Nc1ccc(O)c2ncccc12	u	-97.0*	x	x	5.01µM*	-19.7%	-14.3%[38.3 µM]	29.1µM*	u	-18.6%	u
CC(=O)C(C(C)=O)c1c(Cl)c(O)c(O)c2c(C(=O)c3ccccc3)coc12	17.7µM*	-107.1*	7.08µM*	u	10µM*	u	-11.8%	-16.4%	u	-23.8%	-11.6%
Cc1ccc(Sc2c(C)nn(C(=O)COc3ccccc3)c2C)cc1	x	-3.0	-28.6%[46.1 µM]	7.2%[46.1 µM]	x	5.1%	x	x	x	x	x
O=C(N/N=C\c1ccccn1)c1ccccc1O	15.8µM*	-10.1	5.5%	u	2.8%	-30.9%	-23.4%	u	-4.0%	-3.7%	-6.7%
Cc1ccc(S(=O)(=O)N2CCN(C(=O)CSc3nnc(C)c(=O)[nH]3)CC2)cc1	28.2µM*	22.2	-10.4%	15.6%	20.2%	-11.9%	u	5.4%	6.3%	14.1%	21.8%
CNc1ccc(C(=O)CC(O)CCC(C)C2OC(=O)CC(O)CC(=O)CC(O)CC(O)CC(O)CC(O)CC3(O)CC(O)C(C(=O)OC)C(CC(O[C@@H]4O[C@H](C)[C@@H](O)[C@H](N)[C@@H]4O)/C=C/C=C/C=C/C=C/C=C/C=C/C=C/C2C)O3)cc1 (some centres undefined)	x	x	x	x	x	10.6%	x	x	x	x	x
CCc1cccc(C)c1NC(=O)CCCn1c(C)c2cnn(-c3ccccc3)c(=O)c2c1C	x	-5.9	11.8%[46.1 µM]	u	x	-23.0%	x	x	x	x	x
CC(=O)c1ccc(-c2ccc(C3C4C=CCCC4(C)C(=O)N3Cc3ccccc3)c(F)c2)cc1 (centres undefined)	0.7%	x	x	x	x	x	x	x	x	x	x
